Results published in PubChem BioAssay AID1159580 (chemical genetic matrix, 2015).
Where “and” joins values, the source holds several entries; their conditions need not be identical. Equal values may be shown once. Among all 5,500 compounds or so, about 2,000 (36%) were called active. About 18% were inconclusive and are not listed. No stated cut-off is given here; in the data, active means normalized growth mostly below about 0.91 (no sharp cut-off); inconclusive means no clear call, values can overlap the other calls; inactive means mostly above about 0.92. This is one part of the list.

Assay: chemical genetic growth profiling, strain panel (AID 1159580);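 further: tested at 20 µM; growth read once vehicle control cultures reached saturation at 30 °C; 1 = growth at the plate median or of vehicle wells; lower values mean less growth of the strain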
Conditions: S. cerevisiae deletion strains, growth OD

Measured: normalized growth

Cc1cc(=O)oc2cc(O)c(O)cc12
inactive: locus YAL021C, strain ccr4, active compounds read low 1.01 | locus YAL026C, strain drs2, active compounds read low 0.996 | locus YAL030W, strain snc1, active compounds read low 1 | locus YBL061C, strain skt5, active compounds read low 0.999 | locus YBR009C, strain hhf1, active compounds read low 0.963 | locus YBR021W, strain FUR4, active compounds read low 1.02 | locus YBR023C, strain chs3, active compounds read low 0.998 | locus YBR171W, strain sec66, active compounds read low 0.987 | locus YBR229C, strain ROT2, active compounds read low 1 | locus YBR231C, strain swc5, active compounds read low 0.995 | locus YBR279W, strain paf1, active compounds read low 0.987 | locus YCL011C, strain gbp2, active compounds read low 0.994 | locus YCL016C, strain dcc1, active compounds read low 1 | locus YCL029C, strain bik1, active compounds read low 0.974 | locus YCL061C, strain MRC1, active compounds read low 0.989 | locus YCL069W, strain vba3, active compounds read low 0.99 | locus YCR088W, strain abp1, active compounds read low 1 | locus YDL005C, strain med2, active compounds read low 0.98 | locus YDL035C, strain GPR1, active compounds read low 0.973 | locus YDL040C, strain nat1, active compounds read low 0.983 | locus YDL074C, strain BRE1, active compounds read low 0.976 | locus YDL101C, strain DUN1, active compounds read low 0.958 | locus YDL134C, strain PPH21, active compounds read low 0.955 | locus YDL185W, strain tfp1, active compounds read low 0.979 | locus YDL192W, strain arf1, active compounds read low 0.961 | locus YDR001C, strain nth1, active compounds read low 0.998 | locus YDR069C, strain doa4, active compounds read low 0.994 | locus YDR101C, strain arx1, active compounds read low 0.973 | locus YDR137W, strain rgp1, active compounds read low 0.964 | locus YDR159W, strain sac3, active compounds read low 0.997 | locus YDR162C, strain NBP2, active compounds read low 0.985 | locus YDR195W, strain ref2 1.05 | locus YDR297W, strain sur2, active compounds read low 0.995 | locus YDR318W, strain mcm21, active compounds read low 0.966 | locus YDR334W, strain swr1, active compounds read low 0.99 | locus YDR335W, strain msn5, active compounds read low 0.994 | locus YDR388W, active compounds read low 0.99 | locus YDR392W, strain spt3, active compounds read low 0.91 | locus YDR502C, strain sam2, active compounds read low 0.974 | locus YEL003W, strain gim4, active compounds read low 0.981 | locus YEL037C, strain rad23, active compounds read low 0.991 | locus YEL061C, strain CIN8 (second series), active compounds read low 0.988 | locus YEL061C, strain CIN8, active compounds read low 0.999 | locus YER015W, strain faa2, active compounds read low 0.998 | locus YER016W, strain bim1, active compounds read low 0.995 | locus YER110C, active compounds read low 0.973 | locus YER111C, strain swi4, active compounds read low 1.01 | locus YER155C, strain BEM2, active compounds read low 1.01 | locus YER167W, strain BCK2, active compounds read low 1.02 | locus YFR010W, strain ubp6, active compounds read low 0.997 | locus YGL078C, strain dbp3, active compounds read low 0.959 | locus YGL086W, strain mad1, active compounds read low 0.993 | locus YGL167C, strain pmr1, active compounds read low 0.99 | locus YGL173C, strain kem1, active compounds read low 0.978 | locus YGL227W, strain vid30, active compounds read low 1 | locus YGL240W, strain doc1, active compounds read low 0.952 | locus YGL248W, strain PDE1, active compounds read low 0.98 | locus YGL253W, strain hxk2, active compounds read low 1 | locus YGR078C, strain PAC10, active compounds read low 0.983 | locus YGR135W, strain pre9, active compounds read low 0.957 | locus YGR229C, strain SMI1, active compounds read low 0.974 | locus YGR252W, strain gcn5, active compounds read low 0.79 | locus YHR013C, strain ard1, active compounds read low 0.985 | locus YHR027C, strain rpn1, active compounds read low 1 | locus YHR030C, strain SLT2, active compounds read low 1.01 and 0.905 | locus YHR079C, strain IRE1 (second series), active compounds read low 1.01 | locus YHR079C, strain IRE1, active compounds read low 0.901 | locus YHR094C, strain hxt1, active compounds read low 1.02 | locus YHR129C, strain ARP1, active compounds read low 0.999 | locus YHR142W, strain chs7, active compounds read low 0.958 | locus YHR200W, strain rpn10, active compounds read low 0.972 | locus YIL066C, strain RNR3, active compounds read low 1 | locus YIL073C, strain SPO22, active compounds read low 1 | locus YIL125W, strain kgd1, active compounds read low 1.01 | locus YIR030C, strain dcg1, active compounds read low 0.99 | locus YJL092W, strain hpr5, active compounds read low 0.993 | locus YJL095W, strain BCK1 (second series), active compounds read low 0.998 | locus YJL095W, strain BCK1, active compounds read low 0.932 and 0.924 | locus YJL115W, strain asf1, active compounds read low 0.994 | locus YJL129C, strain trk1, active compounds read low 1.05 | locus YJL134W, strain LCB3, active compounds read low 1.01 | locus YJL154C, strain vps35, active compounds read low 1.01 | locus YJL164C, strain tpk1, active compounds read low 0.973 | locus YJL166W, strain qcr8, active compounds read low 0.995 | locus YJL168C, strain set2, active compounds read low 1 | locus YJL187C, strain SWE1 (second series), active compounds read low 0.991 | locus YJL187C, strain SWE1, active compounds read low 0.999
active: locus YER155C, strain BEM2 (second series), active compounds read low 0.787
